What follows are compounds tested on Madurella mycetomatis MM55 (assay: growth relative to untreated control; higher = less inhibition, active = 20 or less). Conditions: 25 µM.
Experimental: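 Hyphal fragments of M. mycetomatis MM55 or F. senegalensis CBS197.79 in RPMI 1640/MOPS were exposed to each MMV COVID Box or Global Health Priority Box compound at 100 or 25 µM for 7 days at 37 °C. Viability was read with MTS (490 nm, M. mycetomatis) or resazurin (600 nm, F. senegalensis), background-corrected with a medium-only control and expressed as % growth relative to the untreated growth control. Inhibition of more than 80% was taken as growth inhibition.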

Compound	growth
Clc1ccc(Nc2nc3cnc(NC4CC4)nc3n2C2CCNCC2)cc1Cl	73.7% (inactive)
O=C(NCCCNc1nc(Nc2ccc(N3CCOCC3)cc2)ncc1C1CC1)C1CCC1	101% (inactive)
C[C@@H]1CCCN1CCc1cc2cc(-c3ccc(C#N)cc3)ccc2o1	71.7% (inactive)
Cc1ccc(NC(=O)c2ccc(CN3CCN(C)CC3)cc2)cc1Nc1nccc(-c2cccnc2)n1	86% (inactive)
N#CC[C@H](C1CCCC1)n1cc(-c2ncnc3[nH]ccc23)cn1	76.6% (inactive)
COc1ccc(CCN(Cc2cccs2)C(=O)c2cc3sccc3n2C)cc1OC	5.66% (active)
c1ccc(CCc2nc3cccnc3n2C2CCN(C3CCN(Cc4ccccc4)CC3)CC2)cc1	63.2% (inactive)
CN1CCC[C@@H]1CCO[C@](C)(c1ccccc1)c1ccc(Cl)cc1	11.1% (active)
O=C(Nc1cccc(-c2n[nH]c3ccc(-c4n[nH]c(C5CCCN5)n4)cc23)c1)C1CC1 (stereo not given)	62.4% (inactive)
Cn1nc(-c2cccc(C#N)c2)c2cc(-c3n[nH]c(C4CCCN4)n3)ccc21 (stereo not given)	92.7% (inactive)
c1cc(N2CCC(CN3CCOCC3)CC2)c2sccc2n1	90.4% (inactive)
C[C@H](NC(=O)c1cc2ccc(F)cc2[nH]1)c1ccccc1	83.1% (inactive)
O[C@@H](c1cc(C(F)(F)F)nc2c(C(F)(F)F)cccc12)[C@H]1CCCCN1	5.4% (active)
COc1ccc2nc3cc(Cl)ccc3c(Nc3cc(CN4CCCC4)c(O)c(CN4CCCC4)c3)c2n1	76.3% (inactive)
C[C@@H](C1CCCCC1)n1c(-c2cc3c(cc2Br)OCO3)nc2cc(C(=O)Nc3ccc(C#N)cc3)ccc21	109% (inactive)
CC[C@@H]([C@H](C)O)n1ncn(-c2ccc(N3CCN(c4ccc(OC[C@@H]5CO[C@@](Cn6cncn6)(c6ccc(F)cc6F)C5)cc4)CC3)cc2)c1=O	6.56% (active)
COc1ccc(CCN(C)CCCC(C#N)(c2ccc(OC)c(OC)c2)C(C)C)cc1OC (stereo not given)	76.9% (inactive)
Cc1ccc(-c2noc(-c3ccccc3)n2)cc1	43.1% (inactive)
FC(F)(F)c1ccc(CNc2ccc(Cc3c[nH]c4ncc(Cl)cc34)cn2)cn1	93.1% (inactive)
COc1ccc(CCNc2nccc(-c3cc(Cl)cc(C(F)(F)F)c3)n2)cc1	110% (inactive)

Same assay, conditions: 100 µM

Compound	growth
Clc1ccc(Nc2nc3cnc(NC4CC4)nc3n2C2CCNCC2)cc1Cl	73% (inactive)
O=C(NCCCNc1nc(Nc2ccc(N3CCOCC3)cc2)ncc1C1CC1)C1CCC1	72.1% (inactive)
C[C@@H]1CCCN1CCc1cc2cc(-c3ccc(C#N)cc3)ccc2o1	4.57% (active)
Cc1ccc(NC(=O)c2ccc(CN3CCN(C)CC3)cc2)cc1Nc1nccc(-c2cccnc2)n1	70.7% (inactive)
N#CC[C@H](C1CCCC1)n1cc(-c2ncnc3[nH]ccc23)cn1	92.4% (inactive)
COc1ccc(CCN(Cc2cccs2)C(=O)c2cc3sccc3n2C)cc1OC	31.3% (inactive)
c1ccc(CCc2nc3cccnc3n2C2CCN(C3CCN(Cc4ccccc4)CC3)CC2)cc1	5.59% (active)
CN1CCC[C@@H]1CCO[C@](C)(c1ccccc1)c1ccc(Cl)cc1	4.37% (active)
O=C(Nc1cccc(-c2n[nH]c3ccc(-c4n[nH]c(C5CCCN5)n4)cc23)c1)C1CC1 (stereo not given)	36.4% (inactive)
Cn1nc(-c2cccc(C#N)c2)c2cc(-c3n[nH]c(C4CCCN4)n3)ccc21 (stereo not given)	74.9% (inactive)
c1cc(N2CCC(CN3CCOCC3)CC2)c2sccc2n1	31.4% (inactive)
C[C@H](NC(=O)c1cc2ccc(F)cc2[nH]1)c1ccccc1	82.5% (inactive)
O[C@@H](c1cc(C(F)(F)F)nc2c(C(F)(F)F)cccc12)[C@H]1CCCCN1	4.2% (active)
COc1ccc2nc3cc(Cl)ccc3c(Nc3cc(CN4CCCC4)c(O)c(CN4CCCC4)c3)c2n1	40% (inactive)
C[C@@H](C1CCCCC1)n1c(-c2cc3c(cc2Br)OCO3)nc2cc(C(=O)Nc3ccc(C#N)cc3)ccc21	89% (inactive)
CC[C@@H]([C@H](C)O)n1ncn(-c2ccc(N3CCN(c4ccc(OC[C@@H]5CO[C@@](Cn6cncn6)(c6ccc(F)cc6F)C5)cc4)CC3)cc2)c1=O	9.91% (active)
COc1ccc(CCN(C)CCCC(C#N)(c2ccc(OC)c(OC)c2)C(C)C)cc1OC (stereo not given)	98.8% (inactive)
Cc1ccc(-c2noc(-c3ccccc3)n2)cc1	90.5% (inactive)
FC(F)(F)c1ccc(CNc2ccc(Cc3c[nH]c4ncc(Cl)cc34)cn2)cn1	95.5% (inactive)
COc1ccc(CCNc2nccc(-c3cc(Cl)cc(C(F)(F)F)c3)n2)cc1	116% (inactive)
